Source: PubChem BioAssay (NCATS)
Records with an inconclusive call do not appear. Active and inactive are the calls of the source. Unless noted, calls follow the shape of the full dose curve.

Tests used:
[1] = qHTS for Inhibitors of the Functional Ribonucleoprotein Complex (vRNP) of Lassa (LASV) Arenavirus: LASV Primary Screen - GLuc reporter signal (AID 1347082; calls by dose curve; tested in HEK293 reporter line; also: nearly all actives have a fitted effect of over 60% in size)
[2] = qHTS for Inhibitors of the Functional Ribonucleoprotein Complex (vRNP) of Lassa (LASV) Arenavirus: Viability assay - alamar blue signal for LASV Primary Screen (AID 1347083; calls by dose curve; tested in HEK293 reporter line; also: nearly all actives have a fitted effect of over 80% in size)
[3] = qHTS for Inhibitors of the Functional Ribonucleoprotein Complex (vRNP) of Lymphocytic Choriomeningitis Arenaviruses (LCMV): Viability assay - alamar blue signal for LCMV Primary Screen (AID 1347085; calls by dose curve; tested in HEK293 reporter line; also: nearly all actives have a fitted effect of over 80% in size)
[4] = biological target: Nucleoprotein (Lymphocytic choriomeningitis virus (strain Armstrong)) (UniProt P09992); test: qHTS for Inhibitors of the Functional Ribonucleoprotein Complex (vRNP) of Lymphocytic Choriomeningitis Arenaviruses (LCMV): LCMV Primary Screen - GLuc reporter signal (AID 1347086); also: nearly all actives have a fitted effect of over 70% in size
Nucleoprotein (Lymphocytic choriomeningitis virus (strain Armstrong)), sequence (P09992 whole entry, looked up): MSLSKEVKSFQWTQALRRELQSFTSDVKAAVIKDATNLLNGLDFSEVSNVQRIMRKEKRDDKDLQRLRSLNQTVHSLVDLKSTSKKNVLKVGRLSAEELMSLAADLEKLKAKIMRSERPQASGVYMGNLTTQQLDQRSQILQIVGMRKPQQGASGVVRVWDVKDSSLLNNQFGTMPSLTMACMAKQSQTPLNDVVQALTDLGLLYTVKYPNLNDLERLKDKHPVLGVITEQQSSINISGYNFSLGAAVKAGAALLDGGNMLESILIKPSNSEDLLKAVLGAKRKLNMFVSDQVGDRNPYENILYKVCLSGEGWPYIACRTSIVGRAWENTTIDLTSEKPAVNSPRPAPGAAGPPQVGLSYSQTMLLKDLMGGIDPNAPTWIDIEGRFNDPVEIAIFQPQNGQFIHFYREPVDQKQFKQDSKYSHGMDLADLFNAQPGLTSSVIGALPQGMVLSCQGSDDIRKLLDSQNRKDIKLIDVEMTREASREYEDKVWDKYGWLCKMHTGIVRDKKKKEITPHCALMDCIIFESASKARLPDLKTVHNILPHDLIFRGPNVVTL

Measured: Potency
Also: series mostly up to about 57 µM.

CC1(c2ccccc2)OC(C(=O)O)=CC1=O (configuration not stated)
inactive: [1] | [2] | [3] | [4]

CCc1cccc2c(CCO)c[nH]c12
inactive: [1] | [2] | [3] | [4]

Cc1cc(C(C)(C)C)c(O)c(C)c1CC1=NCCN1
inactive: [1] | [2] | [3] | [4]

O=C(O)c1cn(-c2ccc(F)cc2)c2cc(N3CCNCC3)c(F)cc2c1=O
inactive: [1] | [2] | [3] | [4]

C[C@]12CCC(=O)C=C1CC[C@@H]1[C@@H]2CC[C@@]2(C)[C@H]1CC[C@]2(O)C(=O)CO
inactive: [1] | [2] | [3] | [4]

C#CCN(C)Cc1ccccc1
inactive: [1] | [2] | [3] | [4]

CCC(=O)Oc1ccc2c(c1)CC[C@@H]1[C@@H]2CC[C@@]2(C)[C@H]1C[C@@H](OC(=O)CC)[C@@H]2OC(=O)CC
inactive: [1] | [2] | [3] | [4]

O=C(O)CNC(=O)c1ccccc1I
inactive: [1] | [2] | [3] | [4]
